An excerpt weighted towards active compounds, which were near 21% of everything screened.
ELG1 repair inh: qHTS screen for small molecules that inhibit ELG1-dependent DNA repair in human embryonic kidney (HEK293T) cells expressing luciferase-tagged ELG1; HEK293T ELG1-luciferase reporter, luminescence, 16 h; DNA damage induced by 5-fluorouridine; Potency, µM (doses to about 46.1 µM), for inactives: at the top dose activity change, negative = inhibition, hits mostly inhibitors; 330,000 tested, 2.3% active; AID 504467, 2011; note: potency is the fitted concentration of half-maximal effect; nearly all actives have a fitted effect of over 55% in size
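Cells (2,000 per well) received 5-fluorouridine plus test compound or DMSO and were incubated 16 hr at 37 °C, 5% CO2. Luciferase activity was read by luminescence 30 min after ONE-Glo addition; signal suppression marked inhibition of damage-induced ELG1 function.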
Gal4-VP16 FLuc: VP16 counterscreen qHTS for inhibitors of ROR gamma transcriptional activity; Drosophila S2 Gal4-VP16 UAS-luciferase, luminescence, 20 h; Potency, µM (top dose mostly 53.6 µM), without a hit: at the highest dose activity, negative = inhibition, hits mostly inhibitors; 310,000 tested, 3.5% active;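 note: Gal4-VP16 expression switched on by copper sulfate through the metallothionein promoter; potency is the fitted concentration of half-maximal effect; nearly all actives have a fitted effect of over 50% in size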
RORg inh: qHTS for inhibitors of ROR gamma transcriptional activity | Nuclear receptor ROR-gamma (Mus musculus), P51450 | Drosophila S2 Gal4-RORgamma UAS-luciferase reporter, 20 h | Potency, µM (titrated, usually from 53.6 µM), inactives show top-dose activity change, negative = inhibition, usual class: inhibitors | 310,000 tested, 5.4% active; note: potency is the fitted concentration of half-maximal effect; nearly all actives have a fitted effect of over 60% in size
Target sequence (P51450 whole entry, looked up, the tested form may be a part): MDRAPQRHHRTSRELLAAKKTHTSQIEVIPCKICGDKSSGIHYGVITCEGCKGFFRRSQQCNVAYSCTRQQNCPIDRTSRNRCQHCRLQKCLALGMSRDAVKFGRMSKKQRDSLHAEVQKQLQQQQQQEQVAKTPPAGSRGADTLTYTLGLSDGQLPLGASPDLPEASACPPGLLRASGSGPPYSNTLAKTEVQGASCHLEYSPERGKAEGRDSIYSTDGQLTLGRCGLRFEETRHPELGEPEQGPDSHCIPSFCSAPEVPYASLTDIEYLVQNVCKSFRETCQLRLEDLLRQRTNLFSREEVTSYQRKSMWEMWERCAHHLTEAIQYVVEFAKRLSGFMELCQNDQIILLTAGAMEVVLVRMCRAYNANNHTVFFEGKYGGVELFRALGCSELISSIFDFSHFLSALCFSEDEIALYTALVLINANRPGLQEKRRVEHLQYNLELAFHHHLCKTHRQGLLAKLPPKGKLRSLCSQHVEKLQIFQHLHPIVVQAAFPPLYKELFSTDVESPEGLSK
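Luminescence from a UAS-regulated Photinus luciferase reporter in stably transfected Drosophila Schneider cells is measured; decreased signal marks ROR gamma inhibition. Fusion expression is induced by 700 uM copper sulfate for 20 hr.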
IL-1B inflam inh: qHTS for Inhibitors of Inflammasome Signaling: IL-1-beta AlphaLISA Primary Screen. THP-1 LPS/ATP IL-1B secretion, AlphaLISA, 16 h; hits give low values. activity change, % at 57.5 µM. 360,000 tested, 4.7% active. AID 743279, 2014; in the data active = activity change below about -50%; inconclusive = mostly about -30% to -49%
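Secreted IL-1B measured by AlphaLISA bead assay after 16 h compound exposure of THP-1 cells; compounds (final up to 57.5 uM) added 1 h before LPS (250 ng/mL) and ATP (1.25 mM) stimulation; lower signal means less secretion.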
DT40 TDP1 no CPT: qHTS for Inhibitors of human tyrosyl-DNA phosphodiesterase 1 (TDP1): qHTS in cells in absence of CPT. DT40 Tdp1-/- hTDP1 cells, no CPT, ATP luminescence, 48 h. 420,000 tested, 15% active. Potency, µM (highest dose often 46.2 µM), inactives show at the top dose activity change, negative = growth inhibition, hits mostly inhibitors. AID 686978, 2013; note: potency is the fitted concentration of half-maximal effect; nearly all actives have a fitted effect of over 55% in size
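Chicken DT40 Tdp1-/- cells stably complemented with human TDP1 were seeded at 400 cells/well with DMSO in place of 20 nM camptothecin. After compound pinning, cells grew at least 48 hr at 37 °C; viability read by CellTiter-Glo luminescence.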
TDP1 cell CPT: qHTS for Inhibitors of human tyrosyl-DNA phosphodiesterase 1 (TDP1): qHTS in cells in presence of CPT | chicken DT40 Tdp1-/-;hTDP1 cells + 20 nM CPT, ATP luminescence, 48 h | Potency, µM (doses to about 46.2 µM), for the others: at the top dose activity change, negative = growth inhibition, hits mostly inhibitors | 420,000 tested, 12% active | AID 686979, 2013; note: potency is the fitted concentration of half-maximal effect; nearly all actives have a fitted effect of over 55% in size
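Chicken DT40 Tdp1-/- cells stably complemented with human TDP1 were seeded at 400 cells/well in medium containing 20 nM camptothecin, exposed to pin-transferred compounds, and grown at 37 °C for at least 48 hr. Viability was read as ATP luminescence.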
* marks the source's active call; other numbers are inactive results; ? = inconclusive; / = no result given; [ ] = another dose, or the depositor's remark. Unless noted, calls come from the whole dose curve; as a rule, active = well fitted curve in the direction sought with a large enough effect; inconclusive = small, poorly fitted or top-dose-only effect, or another doubt; inactive = no such curve, though single readings can be large; an effect the other way counts as inactive or inconclusive. % is set by controls: 0 for no effect and ±100 for the full control effect.

SMILES | ELG1 repair inh | Gal4-VP16 FLuc | RORg inh | IL-1B inflam inh | DT40 TDP1 no CPT | TDP1 cell CPT
COc1ccc(NS(=O)(=O)c2csc(C(=O)Nc3ccccc3)c2)cc1 | ? | 20µM* | 12.6µM* | 0.0 | ? | ?
COc1cccc(NC(=O)Cn2nc(-c3ccncc3)ccc2=O)c1 | / | / | / | / | -0.1% | -1.5%
Cc1ccc(NC(=O)c2cnccn2)cc1 | ? | 2.2%[10 µM] | 0.3% | -4.4 | -15.5% | 0.2%
NC(=S)C(c1ccccc1)c1ncc(C(F)(F)F)cc1Cl (stereo not drawn) | 11.1% | ? | 6.31µM* | -3.9 | 6.5% | -10.3%
O=C1[C@@H]2C(c3cccnc3)=NO[C@@H]2C(=O)N1c1ccc2ccccc2c1 | 3.2% | -10.6% | -6.0% | / | 18.4µM* | 6.51µM*
Oc1c(C=C2N=c3ccccc3=N2)sc(=S)n1C1CCCC1 | 20.5% | ? | 3.3% | -5.3 | -39.9% | -7.1%
COc1ccc(NC(=O)COC(=O)c2cc3c(s2)CCC3)cc1 | 11.7% | / | / | 14.1 | ? | 16.4µM*
O=C(COC(=O)Cc1c[nH]c2ccccc12)Nc1cccc(Br)c1 | / | / | / | 0.3 | ? | -20.3%
COc1ccccc1CCn1c(=O)c(C)nc2cncnc21 | / | -0.4% | -15.4% | / | ? | 1.9%
O=C(CC(Nc1ccccc1)C(=O)O)c1ccccc1 (stereo not drawn) | ? | 7.94µM* | 11.2µM* | 10.6 | ? | ?
Cc1c(C(=O)NCc2ccccc2Cl)sc2nc[nH]c(=O)c12 | / | / | / | / | -25.6% | -24.2%
COc1cc(Cl)c(C)cc1NC(=O)c1cc(S(=O)(=O)N2CCCC2)ccc1F | / | / | / | / | 4.9% | 5.9%
CN1CCN(c2ncncc2-c2cccnc2)CC1 | / | 4.1% | -4.4% | / | -1.4% | ?
CCCOc1ccc(C2C(=O)N(C3CCCCC3)CC(=O)N2CCC2=CCCCC2)cc1OC (stereo not drawn) | / | / | / | / | -27.2% | -16.5%
CCOC(=O)c1ccc(NC(=O)c2nc(S(=O)(=O)Cc3ccccc3)ncc2Cl)cc1 | ? | 4.47µM* | 7.94µM* | -104.7* | 1.3µM* | 0.461µM*
Cc1cccc(CN2CC34C=CC(CC3S2(=O)=O)O4)c1 (stereo not drawn) | / | ? | 33.0% | / | / | /
Cc1cccc(CNc2nc(-c3ccc(C(=O)N(C)C)cc3)nc3ccccc23)c1 | / | -1.2% | ? | / | 2.91µM* | 23.1µM*
Cc1cccc(C)c1NC(=O)c1nc(SC(C)C)ncc1Cl | / | / | / | / | ? | 18.4µM*
Cc1ncc2c(c1CNC(=O)CN1CCCCC1)CCN(C(=O)c1ccc(F)cc1Cl)C2 | / | / | / | / | -15.2% | 6.2%[9.04 µM]
Cn1c2ccc(F)cc2c2nnc(SCCN3CCCCC3)nc21 | 11.2% | 0.4% | -14.6% | -59.7* | 16.4µM* | ?
Cc1ccc(C)c(Cn2c(=O)n(CCCC(=O)NCc3ccc4c(c3)OCO4)c(=O)c3sccc32)c1 | / | / | / | / | 14.6µM* | ?
CN(Cc1cnn(C)c1)C(=O)c1cc(COc2c(F)cccc2F)on1 | ? | 1.2% | -5.3% | 0.0 | 7.8% | 24.8%
COC(=O)Cn1c(CN2CCC(Cc3ccccc3)CC2)nc2c1c(=O)n(C)c(=O)n2C | 6.4% | -22.4% | -22.3% | -5.9 | -22.6% | -23.6%
COc1ccc(CNC(=O)C2CCN(S(=O)(=O)c3c(C)noc3/C=C/c3cccs3)CC2)cc1 | / | / | / | / | -27.0% | -23.2%

Screening data from PubChem.
